Only some compounds are listed: those with a hit (about 0.7% of all), similar ones and a draw of the others.
HePTP inhibitor: inhibitors of human HePTP phosphatase, primary screen, biochemical, absorbance, leukemia target | 110,000 compounds, 0.64% hits | inhibition, % at 20 µM | recombinant HePTP phosphatase activity, OD absorbance | AID 521, 2006; in the data active = inhibition above about 50%; inconclusive = no clear call, values can overlap the other calls;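 also: plate controls were vehicle for no effect and reference inhibitor for full effect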
Cdc25B block: inhibitors of Cdc25B phosphatase catalytic domain, primary screen, biochemical, OMFP fluorescence; M-phase inducer phosphatase 2 (Homo sapiens), P30305; AID 368, 2006; inhibition, %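 (compounds tested at 10 µM final in the well)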; 65,000 compounds, 0.1% hits; recombinant Cdc25B, OMFP fluorescence Ex485/Em525; in the data active = inhibition above about 50%
Target sequence (P30305 whole entry, looked up, the tested form may be a part): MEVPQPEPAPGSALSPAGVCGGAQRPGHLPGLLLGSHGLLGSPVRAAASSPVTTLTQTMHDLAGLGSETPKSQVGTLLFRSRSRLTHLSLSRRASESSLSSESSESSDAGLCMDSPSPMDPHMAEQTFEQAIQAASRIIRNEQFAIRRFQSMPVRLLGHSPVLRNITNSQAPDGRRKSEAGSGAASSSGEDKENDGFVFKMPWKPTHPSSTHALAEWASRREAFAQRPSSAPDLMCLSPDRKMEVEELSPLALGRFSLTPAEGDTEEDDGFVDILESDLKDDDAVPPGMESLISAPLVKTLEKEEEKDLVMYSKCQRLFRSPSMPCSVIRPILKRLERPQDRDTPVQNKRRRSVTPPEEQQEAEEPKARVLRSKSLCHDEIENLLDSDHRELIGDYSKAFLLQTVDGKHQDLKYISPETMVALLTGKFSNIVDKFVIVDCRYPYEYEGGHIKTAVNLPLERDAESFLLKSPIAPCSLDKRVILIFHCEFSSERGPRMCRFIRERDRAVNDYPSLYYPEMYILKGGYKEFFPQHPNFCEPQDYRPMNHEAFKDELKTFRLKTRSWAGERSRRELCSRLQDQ
MKP-1 inh: MKP-1 phosphatase inhibitors, primary screen, biochemical, in vitro. Dual specificity protein phosphatase 1 (Homo sapiens), P28562. recombinant MKP-1, OMFP hydrolysis fluorescence. inhibition, %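 (compounds tested at a single concentration somewhere between 10 and 100 µM)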. 65,000 compounds, 0.15% hits. AID 374, 2006;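 active = inhibition above about 50%, limit read from the data; inconclusive = inhibition over screen mean plus 3 SD, below that limit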;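 also: 0% = DMSO max control wells and 100% = wells with enzyme stopped by NaOH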
Redox 05 DTT: redox cycling H2O2 generation, 0.5 mM DTT, dose response, artefact control, biochemical, Cdc25B catalytic domain | shares compounds with Cdc25B block | cell-free redox cycling H2O2 generation | EC50, µM | 30 compounds, 50% hits; in the data active = EC50 below about 30 µM
Redox H2O2 1DTT: redox cycling H2O2 generation, 1 mM DTT, dose response, artefact control, biochemical, 1.0 mM DTT, Cdc25B catalytic domain; EC50, µM; cell-free redox cycling H2O2 generation; shares compounds with Cdc25B block; 30 tested, under 10 active; in the data active = EC50 below about 50 µM
Redox cycler: redox cycling hydrogen peroxide production, dose response, artefact control, biochemical, probe assessment; shares compounds with MKP-1 inh; 60 tested, under 10 active; EC50, µM; Redox cycling H2O2 generation, DTT, phenol red/HRP; call rule not given here
Numbers without * were called inactive; ? = inconclusive; . = not tested or not shown.

SMILES | HePTP inhibitor | Cdc25B block | MKP-1 inh | others
O=[N+]([O-])c1ccc(CN2CCN(Cc3ccccc3F)CC2)cc1 | -11 | . | .
CN1C(=O)NC(=O)/C(=C/c2ccc(I)o2)C1=O | -4 | . | .
CCCCCCOC(=O)C1CN1C(C)(C)CO (stereo unspecified) | 8 | . | .
CN1C(=O)NC(=O)/C(=C\c2ccc([N+](=O)[O-])o2)C1=O | 97* | . | .
CC(C)OC1N/C(=N\[N+](=O)[O-])N(C)C1OC(C)C (stereo unspecified) | -7 | . | .
O=c1c2ccccc2nc(/C=C\c2ccc(O)cc2)n1-c1ccc(O)cc1 | 7 | . | .
O=C1C=CC(=O)C(c2cc(Cl)ccc2Cl)=C1 | 17 | . | .
CCN(CC)C(=O)c1ccc(NC(=O)CSc2nnnn2-c2cc(OC)ccc2OC)cc1 | 4 | 5 | 9
O=C1NC(=S)N(c2cccc(Br)c2)C(=O)/C1=C/c1ccco1 | 102* | . | .
Cn1c(O)c(/C=C2/C=CC=N2)c(=O)n(-c2ccccc2)c1=S | 101* | . | .
CCC1(CC)C(=O)NC(=O)N(C(=O)c2ccc(Br)cc2)C1=O | 3 | . | .
CCN(CC)C(=O)c1ccc(NC(=O)Cn2nc(C)c3ccccc3c2=O)cc1 | -2 | 71* | 0
CC(C)c1ccc(N2C(=O)NC(=O)/C(=C/c3ccco3)C2=O)cc1 | -20 | . | .
O=C(Cn1ncc2c3ccccc3n(Cc3ccccc3)c2c1=O)N1CCC2(CC1)OCCO2 | 3 | -19 | 13
C=CCc1cc(/C=C2/C(=O)NC(=O)N(C)C2=O)cc(OC)c1O | -3 | . | .
Cn1cccc1/C=C1/C(=O)NC(=S)N(c2ccc(Cl)cc2)C1=O | 100* | . | .
O=C1NC(=S)N(c2cccc(Cl)c2)C(=O)/C1=C/c1ccc(Cl)cc1 | 13 | . | .
CCOc1cc(C)cc2oc(=O)c3c(c12)CCC3 | 104* | . | .
O=[N+]([O-])c1ccc(N2CCNCC2)cc1NCCc1ccccc1 | -9 | . | .
COc1ccc(CN2CCN(Cc3cccc(OC)c3)CC2)cc1 | -8 | . | .
COC(=O)c1ccc(-c2ccc(C=C3C(=O)NC(=S)NC3=O)o2)cc1 | -10 | . | .
Cc1cc(OCC(N)=O)c2c3c(c(=O)oc2c1)CCC3 | 3 | . | .
Cc1ccc(C=C2C(=O)NC(=O)NC2=O)o1 | 1 | . | .
CCOc1ccc(N2C(=O)NC(=O)/C(=C\c3ccc(C)o3)C2=O)cc1 | -4 | . | .
O=C1NC(=S)NC(=O)C1=Cc1ccc(-c2ccc(S(=O)(=O)Nc3nccs3)cc2)o1 | 100* | . | .
SMILES | HePTP inhibitor | Cdc25B block | MKP-1 inh | others
CCOc1ccc(N2C(=O)/C(=C/c3ccco3)C(=O)NC2=S)cc1 | 102* | . | .
COc1ccc(CN2CCN(Cc3ccc(SC)cc3)CC2)cc1 | 72* | . | .
CCC(CC)NCCc1ccc(OC)c(OC)c1 | 6 | . | .
CCn1c(=O)n(CC(=O)N2CCC3(CC2)OCCO3)c(=O)c2ccccc21 | . | 53* | 1
Clc1ccc(CCN(Cc2ccco2)Cc2ccco2)c(Cl)c1 | -11 | . | .
O=C(c1ccc(-c2ccccc2)cc1)N1CCN(c2cccc(Cl)c2)CC1 | -13 | . | .
O=c1n(Cc2ccccc2)c2ccccc2n1CC1CS1 (stereo unspecified) | 6 | . | .
Cn1ncnc2c(=O)n(C)c(=O)nc1-2 | ? | 102* | 101* | Redox 05 DTT=1.2*;Redox H2O2 1DTT=3.2*;Redox cycler=11*

Screens as filed in PubChem.
